The source made the active and inactive calls. The calls were made as follows: active = hit-call score of the fitted dose curve at least 0.9, where 1 is the maximum; inactive = score below 0.9.
read-out: Bcl-2 (BAX) gene, BAX (gene 581); test: LTEA_HepaRG_BAX: Life Technologies and Expression Analysis (LTEA) Assay for Bcl-2 (BAX) gene using HepaRG (AID 2283470); conditions: mRNA level, 48 h; actives raise or lower the signal
Method: LTEA_HepaRG is a cell based, multiplexed-readout assay that uses HepaRG, a human liver cell line, with measurements taken at 48 hours after chemical dosing on a 96-well plate.LTEA_HepaRG_BAX is one of 102 assay component(s) measured in the LTEA HepaRG cell culture assay. It is a marker of Cell proliferation, survival, death.Data from the assay component LTEA_HepaRG_BAX was analyzed into 1 endpoint. This assay endpoint, LTEA_HepaRG_BAX, was analyzed with bidirectional fitting relative to DMSO as the negative control and baseline of activity. Using a type of inducible reporter, measures of mRNA induction for gain or loss-of-signal activity can be used to understand regulation of transcription factor activity. To generalize the intended target to other relatable targets, this assay endpoint is annotated to the cell cycle intended target family, where the subfamily is Cell proliferation, survival, death.
A total of 1060 chemcials from the ToxCast library were tested in eight-point concentration-response experiments. Cell culture and cytotoxicity assays were conducted at Thermo Fisher Scientific's Custom Services facility (Madison, WI). A single lot of human HepaRG cells (Thermo Fisher Scientific, Frederick, MD) was used for the cell culture experiments. 96-well format collagen type I coated plates of human HepaRG cells were prepared using established methods. Briefly, cryopreserved HepaRG cells were thawed, plated at a density of approximately 100,000 cells/well in HepaRG Thaw, Plate, and General Purpose media (HPRG770, Thermo Fisher Scientific), and incubated for 48 hours. 0.5% DMSO was selected as vehicle control to balance the requisite need of DMSO in HepaRG cultures to maintain differentiation (for example, baseline metabolism, proportions of hepatocytes vs. cholangiocytes), while enabling further hepatic receptor pathway activation (for example, PXR and CAR) in response to chemical exposure. 48 hours after plating, the culture medium was replaced with HepaRG Serum-Free Incudtion Media. Cells were exposed to each test chemical in duplicate and maintained in CO2 incubators for another 48 hours. Chemical plates were thawed to room temperature and 200x concentrations of treatment groups were prepared. 8-point conentration-reponse curves were made with the highest exposure at 100 uM, followed by half-log dilutions, all in 0.5% DMSO. Each test plate contained variouse controls, induction positive controls (1mM phenobarbital), cytotoxicity positive controls ([…] aflatoxin B1), vehicle controls (0.5% DMSO), and total lysis controls (0.5% DMSO). Cell morphology images were taken using an Essen IncuCyte FLR automated microscope, with six 96-well plates imaged in about 24 minutes. Images were captured and exported and JPEG files. Spent culture media was transfered to black-well plates for the LDH assay, and remaining media was sorted at -80 C for later use. Cells were treated with RLT buffer and frozen until shipped for gene expression analysis. Total RNA was isolated from the cell suspension in 75 uL of Buffer RLT (Qiagen, Germantown, MD 20874) by Quintiles/Expression Analysis (Durham, NC) using a custom isolation procedure. Total RNA from each plate well was transferred to a preamplification plate. Fluidigm's 96.96 Dynamic ArrayTM (Fluidigm, Amsterdam, the Netherlands) technology was used for gene expression analyses by quantitative reverse transcription polymerase chain reaction (qRT-PCR, performed by Quintiles/Expression Analysis, Durham, NC)89. Standard TaqManTM Assays (Applied Biosystems/ThermoFisher Scientific, Foster City, CA) were used to assess the expression of 93 genes selected based on their selectivity and sensitivity to important hepatic receptors known to be modulated by environmental chemicals; importance in human hepatocyte functionality; and hepatotoxicity. […]

| SMILES | outcome |
| --- | --- |
| CN(C)C(=O)Cl | inactive |
| CCN(CC)c1ccccc1 | inactive |
| Cc1cccc(N)c1 | inactive |
| CC(Cc1ccc(OCC(=O)O)cc1)NCC(O)c1csc(C(F)(F)F)n1 (stereo not given) | inactive |
| O=C(O)C1C(C(=O)O)C2(Cl)C(Cl)=C(Cl)C1(Cl)C2(Cl)Cl (stereo not given) | inactive |
| Cc1ccc(O)cc1C | inactive |
| CCOc1ccc(C(C)(C)COCc2cccc(Oc3ccccc3)c2)cc1 | inactive |
| Nc1cc2c3c(c1)C(c1ccccc1)=N[C@@H](NC(=O)c1cccnc1)C(=O)N3CC2 | inactive |
| CC(C)(C)OOC(C)(C)C | inactive |
| ClC(Cl)c1ccccc1 | inactive |
| [N-]=[N+]=[N-] | inactive |
| ClC(Cl)(Cl)c1ccccc1 | inactive |
| c1cc2c3c(cccc3c1)CC2 | inactive |
| CCCN(CCC)c1c([N+](=O)[O-])cc(C(C)C)cc1[N+](=O)[O-] | inactive |
| CCC(C)(C)c1ccc(O)cc1 | inactive |
| ClC1=C(Cl)C2(Cl)C3C(Cl)C(Cl)CC3C1(Cl)C2(Cl)Cl (stereo not given) | inactive |
| CCC1(c2ccccc2)C(=O)N=C(O)NC1=O (stereo not given) | inactive |
| O=P1(N(CCCl)CCCl)NCCCO1 (stereo not given) | inactive |
| Nc1ccc2ccccc2c1 | inactive |
| CCOC(=O)c1ccccc1C(=O)OCC | inactive |

| SMILES | outcome |
| --- | --- |
| CC(Cl)(Cl)C(=O)O | inactive |
| COCCOCCO | inactive |
| CSC(C)(C)C=NO | inactive |
| CCCCN(CCCC)SN(C)C(=O)Oc1cccc2c1OC(C)(C)C2 | inactive |
| c1ccc2c(c1)Nc1ccccc1S2 | inactive |
| c1ccc(OP(Oc2ccccc2)Oc2ccccc2)cc1 | inactive |
| O=C(O)C(Cl)Cl | inactive |
| O=P(Oc1ccccc1)(Oc1ccccc1)Oc1ccccc1 | inactive |
| Cc1ccc(N)cc1N | inactive |
| O=[N+]([O-])c1ccc(Cl)c(Cl)c1 | inactive |
| CC(C)(C)c1ccc(O)cc1 | inactive |
| O=[N+]([O-])c1ccccc1 | inactive |
| CCNc1nc(Cl)nc(NC(C)(C)C)n1 | inactive |
| OCC1CO1 (stereo not given) | inactive |
| CCOP(=S)(Oc1ccc([N+](=O)[O-])cc1)c1ccccc1 (stereo not given) | inactive |
| CCOP(=S)(OCC)SCSCC | inactive |
| CCOS(=O)(=O)OCC | inactive |
| Nc1ccc(Cl)cc1 | inactive |
| CCCCc1ccccc1 | inactive |
| Cc1ccc([N+](=O)[O-])cc1C | inactive |

— PubChem BioAssay (EPA / NIEHS)
